The panel holds about 83,000 compounds, 20% with a hit somewhere; the sample as a whole holds those more often.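 In brief: 96-well plates, 48 h treatment, single concentration, percent growth endpoint.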 Calls of active or inactive are those of the source. How the source made its calls: active means growth percent below 10; inactive means the rest.

For the experiment, the system named is HT29 colon. As to the kind of experiment: NCI-60 one-dose screen, 48 h (100 = growth as untreated, 0 = no growth, -100 = all killed). The settings on record: 10 µM unless noted.
For the compound `COCCOc1ccc2ncc(C#Cc3cncc(C(=O)Nc4ccc(CN5CCN(C)CC5)c(C(F)(F)F)c4)c3)n2n1`, the growth was 15.6% (inactive). On to `CCOC(=O)c1c(N)c(C#N)cn1Cc1ccc(Cl)cc1Cl`, for which the growth was 80.4% (inactive). Consider `Cc1ccc(Nc2nc(SC(C)C)nc(-c3ccccc3)c2C#N)cc1`, for which the growth was 101% (inactive).

For `O=C(CSc1nc2ccccc2c(=O)n1-c1ccc(Cl)c(Cl)c1)Nc1ccc(S(=O)(=O)Nc2ccc(Cl)nn2)cc1`, the growth is 96.6% (inactive). For the compound `N#Cc1cnc2ccc(-c3cnc4n[nH]nc4c3)cc2c1N1CCc2cc(F)c(Cl)cc21`, the growth was 28.1% (inactive). For `CNC(=O)Nc1ccc(Nc2cc(-c3ccc(-n4cccn4)cc3)[nH]n2)c(C)c1` the value was 120% (inactive); for `CN1CCN(Cc2ccc(NC(=O)c3cncc(C#Cc4cnc5ccc(N)nn45)c3)cc2C(F)(F)F)CC1`, 5.96% (active); for `Cc1cc(=O)oc2cc(OCCCOc3ccc(/C=C/C(=O)Nc4ccc(Br)cc4)cc3)ccc12`, 90.8% (inactive).

For `C/C(CC1(O)C(=O)Nc2ccccc21)=N\O` (stereo unspecified), the growth is 104% (inactive). In the case of `Cc1ccc2c(n1)C(=O)C(Cl)=C(Nc1ccccc1C(=O)OC(C)(C)C)C2=O`, the growth is 26.2% (inactive). Regarding `COc1ccc(/C=N\NC(=O)c2cnn(CC(O)c3ccccc3)c2N)cc1OCc1ccc(Cl)cc1` (stereo unspecified), the growth is 90.6% (inactive).

Regarding `NC(N)=NS(=O)(=O)c1ccc(N=Nc2c(N)nn(-c3ccc([N+](=O)[O-])cc3[N+](=O)[O-])c2N)cc1`, the growth is 105% (inactive). For the compound `COc1ccccc1Cn1cc(C#N)c(N)c1C(=O)c1ccc(Br)cc1`, the growth is 107% (inactive). For `CC(=C(c1ccc(OCCN2CCCC2)cc1)c1ccc(OCCN2CCCC2)cc1)c1ccc(Cl)cc1`, the growth was -59.2% (active). `CCN(CC)CCOc1ccc(C(=C(C)Cc2ccc(OC)cc2)c2ccc(OCCN(CC)CC)cc2)cc1`: the growth is -4.07% (active). For `Fc1ccc(-c2cn3c(-c4c[nH]c5ccc(Br)cc45)csc3n2)cc1`, the growth was 97.9% (inactive).

Regarding `CC1=C(C)C(=O)C(Nc2cccc(C(=O)OC(C)(C)C)c2)=CC1=O`, the growth was 104% (inactive). Regarding `CSc1ccc(/C(=N/N=C(N)N)c2ccc(Cl)cc2)cc1`, the growth is -30.1% (active). Turning to `O=C(/C=C/Nc1ccc(S(=O)(=O)Nc2ncccn2)cc1)c1ccc(N=Cc2c(O)[nH]c3ccccc23)cc1`, the growth was 106% (inactive).

With `N#Cc1c(-c2cccs2)cc(-c2cnccn2)nc1SCC(=O)N/N=C/c1cccs1`, the growth is 30.9% (inactive). Take `O=S(=O)(NCCCNc1nccc(-c2[nH]c(-c3ccccc3)nc2-c2ccc(F)c(O)c2)n1)c1ccccc1`: the growth is 98.1% (inactive).

On to `CC1(C)CC[C@]2(C(=O)NCCCCCCN(CCCN)CCCN)CC[C@]3(C)C(=CC[C@@H]4[C@@]5(C)CC[C@H](O)C(C)(C)[C@@H]5CC[C@]43C)[C@@H]2C1`, for which the growth is 110% (inactive). As to `CCOC(=O)c1c(NCC(=O)Nc2cccc([N+](=O)[O-])c2)sc(C(C)=O)c1C`, the growth was -35.3% (active). In the case of `O=c1oc2ccc(-c3ccc(F)cc3F)cc2c(=O)n1-c1ccc(Br)cc1F`, the growth is 109% (inactive). Regarding `Cc1ccc2c(n1)C(=O)C(Cl)=C(Nc1cccc(C(=O)OC(C)(C)C)c1)C2=O`, the growth was 114% (inactive). Then `C/C(=C(\c1ccc(O)cc1)c1ccc(OCCN2CCCCCC2)cc1)c1ccc(Cl)cc1`, with -72.8% (active).

On to `CC1=C(C)C(=O)C(Nc2cccc(C(F)(F)F)c2)=C(Br)C1=O`, for which the growth was 106% (inactive).

With `CC(C)C(/C=C/c1[nH]ncc1-c1cc(Cl)ccc1O)N1CCOCC1` (stereo unspecified), the growth was 104% (inactive).

Regarding `Fc1cccc(Cl)c1/C=N/Nc1nc(N/N=C/c2c(F)cccc2Cl)nc(N2CCCCC2)n1`, the growth is 3.5% (active). Take `COc1ccc(C2C(C#N)=C(/N=C/c3ccc(Cl)cc3)Oc3c2sc2c(C)cccc32)cc1` (stereo unspecified): the growth was 1.39% (active). `O=C(CCCCCCNC(=O)C(O)(O)C(F)(F)F)Nc1ccc(Cl)cc1`: the growth was 5.13% (active). `O=C1C(SCc2ccccc2)=C(Cl)CN1c1ccc(Cl)cc1`: the growth was 84.5% (inactive). For `Cc1ccc(-c2nc(SCC(=O)c3ccccc3)nc(Nc3ccc(S(N)(=O)=O)cc3)c2C#N)cc1` the value was 92.3% (inactive); for `O=C1C(N2CCN(c3ccccc3)CC2)=C(Cl)C(=O)c2ncccc21`, 106% (inactive).

For `C#Cc1nc(C(=O)NCCCCCCC(=O)NO)cs1`, the growth is 5.53% (active). Regarding `C[C@H](Nc1ncnc2ccc(-c3cnc(Cl)c(NS(C)(=O)=O)c3)cc12)c1ccccc1`, the growth is -28.9% (active).
